Data reported in PubChem BioAssay (NCATS).
“And” between values parts separate entries of the source, which are not always exact repeats. Equal values may be shown once. Records with an inconclusive call do not appear. Some compounds were tested as several samples or in several runs, with calls that do not always agree. The source made the active and inactive calls. Unless noted, calls come from the whole dose curve.

System: not listed separately
Experiment: AP1 Signaling Pathway (AID 357; active = well fitted curve in either direction with a large enough effect, not every such curve was filed as active;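 note: ME-180 reporter cells stimulated with EGF at its EC50 level; % is set by controls: 0 for no effect and ±100 for the full control effect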)
Conditions: ME-180 AP-1-bla reporter, EGF-induced, beta-lactamase ratio, 5 h; at 17.2 µM (top of the series)
Procedure, shortened: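 A ratiometric CCF4 readout (405 nm excitation; 460 and 530 nm emission) quantified AP-1-driven beta-lactamase in ME-180 cells after 5 h with compound and EC50 EGF; AC50 values were derived for activators and inhibitors.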

Row | Compound | activity change, negative = inhibition
1 | NS(=O)(=O)c1cc2c(cc1C(F)(F)F)NC(Cc1ccccc1)NS2(=O)=O (stereo unspecified) | -11.1% (inactive)
2 | CNCCCC1c2ccccc2C=Cc2ccccc21 | -3.44% (inactive) and 2.28% (inactive)
3 | Nc1ccc(S(=O)(=O)Nc2nccs2)cc1 | -3.49% (inactive)
4 | CCCCOC(=O)c1ccc(O)cc1 | -21.4% (inactive)
5 | Cc1cc2c(cc1S(N)(=O)=O)S(=O)(=O)CCC2 | 4.34% (inactive)
6 | C[C@H](N)[C@H](O)c1cccc(O)c1 | 2.95% (inactive)
7 | NS(=O)(=O)c1cc2c(cc1Cl)NC(CSCc1ccccc1)=NS2(=O)=O | -6.04% (inactive) and -5.71% (inactive)
8 | CC1(C)OC(=O)NC1=O | 5.67% (inactive)
9 | Cc1c(Cl)cccc1Nc1ccccc1C(=O)O | -25.1% (inactive) and -19.5% (inactive)
10 | COC(=O)C1=C(C)NC(C)=C(C(=O)OC)C1c1ccccc1[N+](=O)[O-] | -27.7% (inactive)
11 | Nc1ccc(S(=O)(=O)Nc2ccc(Cl)nn2)cc1 | 7.06% (inactive)
12 | C[C@]12C[C@H](O)[C@H]3[C@@H](CCC4=CC(=O)CC[C@@]43C)[C@@H]1CC[C@@H]2C(=O)CO | 0.397% (inactive)
13 | CCCCN(CCCC)CCCOC(=O)c1ccc(N)cc1 | -6.24% (inactive) and -3.31% (inactive)
14 | Cc1cc(CC(=O)O)n(C)c1C(=O)c1ccc(Cl)cc1 | 2.5% (inactive)
15 | Cc1cc(N)c2ccccc2[n+]1CCCCCCCCCC[n+]1c(C)cc(N)c2ccccc21 | -20.8% (inactive)
16 | Nc1ccc(S(=O)(=O)NC(=O)c2ccccc2)cc1 | 13.8% (inactive) and 7.16% (inactive)

Same assay, conditions: ME-180 (cervical carcinoma) AP-1-bla reporter, EGF-induced, beta-lactamase ratio, 5 h; at 38 µM (top of the series)

Row | Compound | activity change, negative = inhibition
17 | C=Cc1c(C)c2cc3[nH]c(cc4nc(cc5nc(cc1[nH]2)C(C)=C5CCC(=O)O)C(CCC(=O)O)=C4C)c(C)c3C=C | -5.02% (inactive)
18 | CCCCCCCCCCCCCCCC(=O)NCCO | 11.1% (inactive)
19 | CCCn1cnc2c1c(=O)n(CCCCC(C)=O)c(=O)n2C | -2.42% (inactive)
20 | NC(N)=NCCC[C@H](N)C(=O)O | -0.498% (inactive)

Molecular target: Cytochrome P450 1A2 (Homo sapiens) (UniProt P05177)
Experiment: p450-cyp1a2 (AID 410); note: potency is the fitted concentration of half-maximal effect;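 for activity change, negative = inhibition: -100% = full effect of reference inhibitor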
Conditions: recombinant CYP1A2, luciferin-ME demethylation, luminescence; series mostly up to 25.6 µM; activity change, negative = inhibition: at the top concentration
Procedure, shortened: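 O-Demethylation of luciferin 6' methyl ether by human CYP1A2 is monitored as luciferase luminescence. Substrate sits at Km (100uM); enzyme is 20nM. Values are scaled to 57 uM furafylline as maximal inhibition.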

Chain of Cytochrome P450 1A2 (Homo sapiens) (P05177 whole entry, looked up): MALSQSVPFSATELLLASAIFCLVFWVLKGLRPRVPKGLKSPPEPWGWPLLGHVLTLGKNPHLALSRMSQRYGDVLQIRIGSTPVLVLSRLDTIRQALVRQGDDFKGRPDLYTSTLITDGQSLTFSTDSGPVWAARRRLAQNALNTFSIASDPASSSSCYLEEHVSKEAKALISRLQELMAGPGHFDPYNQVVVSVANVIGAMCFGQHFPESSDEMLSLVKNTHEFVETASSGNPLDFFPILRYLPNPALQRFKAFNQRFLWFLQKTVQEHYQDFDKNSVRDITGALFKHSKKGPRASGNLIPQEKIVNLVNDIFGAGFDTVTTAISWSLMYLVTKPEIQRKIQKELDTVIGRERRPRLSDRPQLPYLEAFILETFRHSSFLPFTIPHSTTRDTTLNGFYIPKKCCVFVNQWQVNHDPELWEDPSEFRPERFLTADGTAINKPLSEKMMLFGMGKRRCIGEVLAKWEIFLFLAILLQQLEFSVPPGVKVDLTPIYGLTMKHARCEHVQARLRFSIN

Row | Compound | Potency | activity change, negative = inhibition
21 | C=Cc1c(C)c2cc3[nH]c(cc4nc(cc5nc(cc1[nH]2)C(C)=C5CCC(=O)O)C(CCC(=O)O)=C4C)c(C)c3C=C | 6.31 µM (active) | 
22 | CNCCCC1c2ccccc2C=Cc2ccccc21 | inactive | 
23 | Nc1ccc(S(=O)(=O)Nc2nccs2)cc1 |  | -1.6% (inactive)
24 | CCCCOC(=O)c1ccc(O)cc1 | 0.0794 µM (active) | 
25 | CCCn1cnc2c1c(=O)n(CCCCC(C)=O)c(=O)n2C | 12.6 µM (active) | 
26 | Cc1cc2c(cc1S(N)(=O)=O)S(=O)(=O)CCC2 |  | -16.8% (inactive)
27 | O=c1cc(CO)occ1O |  | -0.5% [at 57 µM] (inactive)
28 | CN(C)CCC=C1c2ccccc2CCc2ccccc21 | 15.8 µM (active) | 
29 | NS(=O)(=O)c1cc2c(cc1Cl)NC(CSCc1ccccc1)=NS2(=O)=O |  | -0.4% (inactive)
30 | CC1(C)OC(=O)NC1=O |  | -5.1% (inactive)
31 | Cc1c(Cl)cccc1Nc1ccccc1C(=O)O | 3.16 µM (active) | 
32 | CN(C)CCCN1c2ccccc2CCc2ccccc21 | inactive | 
33 | Nc1ccc(S(=O)(=O)Nc2ccc(Cl)nn2)cc1 |  | -7.1% (inactive)
34 | NC(N)=NCCC[C@H](N)C(=O)O | inactive and 31.6 µM (active) | 
35 | CCCCN(CCCC)CCCOC(=O)c1ccc(N)cc1 | 10 µM (active) | 
36 | Cc1cc(N)c2ccccc2[n+]1CCCCCCCCCC[n+]1c(C)cc(N)c2ccccc21 | inactive and 10 µM (active) and 15.8 µM (active) | 
37 | Nc1ccc(S(=O)(=O)NC(=O)c2ccccc2)cc1 |  | -3.9% (inactive)

System: not listed separately
Experiment: Cell Viability - BJ (AID 421);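 note: potency is the fitted concentration of half-maximal effect; cells exposed to compound for 40 hours at 37 °C before readout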
Conditions: BJ fibroblast viability, qHTS
Procedure, shortened: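 Luminescent ATP signal (CellTiter-Glo, 20 min at room temperature) served as the read-out of viable BJ cells after 40 hours of compound treatment. Responses were scaled between DMSO and 100 uM tamoxifen, and AC50 values were obtained by Hill modeling.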

Row | Compound | Potency
38 | CCCCCCCCCCCCOS(=O)(=O)O | > 92 µM (inactive)
39 | Nc1ccc(S(=O)(=O)Nc2nccs2)cc1 | > 92 µM (inactive)
40 | CCCCOC(=O)c1ccc(O)cc1 | > 92 µM (inactive)
41 | [Cl][In]([Cl])[Cl] | > 92 µM (inactive)
42 | O=C1c2c(O)cccc2Cc2cccc(O)c21 | > 92 µM (inactive)
43 | NC(=O)c1ncn([C@@H]2O[C@H](CO)[C@@H](O)[C@H]2O)n1 | > 92 µM (inactive)
44 | CC12CCC(CC1)C(C)(C)O2 | > 92 µM (inactive)
45 | Oc1cccc(O)c1 | > 92 µM (inactive)
46 | COC(=O)C1=C(C)NC(C)=C(C(=O)OC)C1c1ccccc1[N+](=O)[O-] | > 92 µM (inactive)
47 | O=C1O[C@H]([C@@H](O)CO)C(O)=C1O | > 92 µM (inactive)
48 | C[C@]12C[C@H](O)[C@H]3[C@@H](CCC4=CC(=O)CC[C@@]43C)[C@@H]1CC[C@@H]2C(=O)CO | > 92 µM (inactive)
49 | NCCNCCNCCN | > 92 µM (inactive)
50 | Cc1c(O)cccc1C(=O)N[C@@H](CSc1ccccc1)[C@H](O)CN1C[C@H]2CCCC[C@H]2C[C@H]1C(=O)NC(C)(C)C | 25.2 µM (active)
51 | Cc1cc2nc3c(=O)[nH]c(=O)nc-3n(C[C@H](O)[C@H](O)[C@H](O)CO)c2cc1C | > 92 µM (inactive)
52 | NC(=O)N/N=C/c1ccc([N+](=O)[O-])o1 | > 92 µM (inactive)
53 | CC1(C)[C@@H]2CC[C@@]1(C)C(=O)C2 | > 92 µM (inactive)
54 | Cc1cc(CC(=O)O)n(C)c1C(=O)c1ccc(Cl)cc1 | > 92 µM (inactive)
55 | NCCNCCNCCNCCN | > 92 µM (inactive)
56 | COc1ccccc1O | > 92 µM (inactive)
